High-throughput results deposited in PubChem BioAssay by several laboratories.
Most compounds without a hit are left out; they make up all but 3% or so of the library.
DAGLB inh = DAGLB lipase inhibitors, primary screen, biochemical, fluorescence, HTS | HEK293T DAGLB membrane lysate, EnzChek fluorogenic substrate | inhibition, % at 5.17 µM | 340,000 tested, 0.059% active | AID 504411, 2011; in the data active means inhibition above about 34%
pPAFAH inh = pPAFAH enzyme inhibitors, primary screen, biochemical, fluorescence polarization, human. Platelet-activating factor acetylhydrolase (Homo sapiens), Q13093. AID 463082, 2010. inhibition, % at 3.39 µM. recombinant pPAFAH, FP-rhodamine probe fluorescence polarization. 330,000 tested, 1.5% active;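 active means inhibition above the mean inhibition across the screen plus 3 SD, cut at about 25% in these data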;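 further: inhibitors block binding of the rhodamine activity-based probe so polarization drops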
PAFAH1B3 inh = PAFAH1B3 enzyme inhibitors, primary screen, biochemical, fluorescence polarization, human | AID 492972, 2010 | recombinant PAFAH1B3, FP-rhodamine probe | inhibition, % at 3.39 µM | Platelet-activating factor acetylhydrolase IB subunit alpha1 (Homo sapiens), Q15102 | 340,000 tested, 0.28% active;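 active means inhibition above the screen-wide average of all tested compounds plus 3 SD, cut at about 25% in these data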
PAFAH1B2 FP inh = PAFAH1B2 enzyme inhibitors, primary screen, biochemical, fluorescence polarization, human | Platelet-activating factor acetylhydrolase IB subunit alpha2 (Homo sapiens), P68402 | recombinant PAFAH1B2, FP-rhodamine activity probe | inhibition, % at 3.39 µM | 340,000 tested, 1.2% active;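 active means inhibition above the mean of all tested compounds plus 3 SD, cut at about 24% in these data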
Target sequence (P68402 whole entry, looked up): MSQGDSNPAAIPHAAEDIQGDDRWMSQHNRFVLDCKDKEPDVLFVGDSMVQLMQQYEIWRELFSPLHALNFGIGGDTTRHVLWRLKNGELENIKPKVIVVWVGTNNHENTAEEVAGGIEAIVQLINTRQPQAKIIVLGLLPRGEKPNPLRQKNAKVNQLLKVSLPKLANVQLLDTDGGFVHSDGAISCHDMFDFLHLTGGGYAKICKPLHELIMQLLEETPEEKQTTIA
PAFAH2 FP inh = PAFAH2 enzyme inhibitors, primary screen, biochemical, fluorescence polarization, human; Platelet-activating factor acetylhydrolase 2, cytoplasmic (Homo sapiens), Q99487; recombinant PAFAH2, FP-rhodamine activity probe; inhibition, % at 3.39 µM; 340,000 tested, 0.99% active;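 active means inhibition above the mean over all tested compounds plus 3 SD, cut at about 30% in these data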;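 further: inhibitors block probe labeling of enzyme so polarization drops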
ATG4B inhibitor = ATG4B protease inhibitors, primary screen, biochemical, fluorescence, uHTS. Cysteine protease ATG4B (Homo sapiens), Q9Y4P1. ATG4B cleavage of LC3-PLA2, NBD-HPC fluorescence, 1 h. inhibition, % at 8.33 µM. 340,000 tested, 0.51% active. AID 504462, 2011; in the data active means inhibition above about 40%
Numbers stand for hits; n = inactive; x = no result given.

SMILES	DAGLB inh	pPAFAH inh	PAFAH1B3 inh	PAFAH1B2 FP inh	PAFAH2 FP inh	ATG4B inhibitor
CCOc1ccc(-n2c(=S)sc3c(=O)[nH]c(SCC(=O)NC(C)CC)nc32)cc1 (stereo not drawn)	n	n	n	n	n	n
Cc1ccccc1Nc1nc(N)nc(COC(=O)[C@@H](NC(=O)c2ccccc2Cl)C(C)C)n1	n	n	n	n	n	n
C=CCOC(=O)c1ccc(N2CCN(c3ccccc3)CC2)nc1	n	n	n	n	n	n
COc1cccc(C(=O)Nc2ccc3nc(N4CCN(c5ncccn5)CC4)cc(C)c3c2)c1OC	x	82	x	x	x	x
CCCCCCc1cc2cc(S(=O)(=O)c3ccc(F)c(Cl)c3)c(=O)oc2cc1O	n	33.0	n	n	n	n
CC(C)CC(=O)Nc1cc2c3c(c1)C(C)C(=O)N3CCC2 (stereo not drawn)	n	n	n	n	n	n
Cc1cccc(OCCNS(=O)(=O)c2ccc(Cl)cc2)c1	n	n	n	24	n	n
COCCN(C(=O)COC(=O)c1ccc2ccccc2c1)c1c(N)n(Cc2ccccc2)c(=O)[nH]c1=O	n	x	x	x	x	x
CC1CCCCN1C(=S)NC(=O)c1cc(Br)ccc1Cl (stereo not drawn)	n	n	n	n	n	n
O=S(=O)(O)c1cc(O)c(N=Nc2ccc(O)cc2O)c2ccccc12	n	x	89.8	87.2	90.4	n
Cc1ccc(OCC(=O)N(C)CC(=O)Nc2ccccc2Cl)c([N+](=O)[O-])n1	n	n	n	n	n	n
Nc1c(C(=O)c2ccccc2)sc2snc(SCC(=O)c3ccccc3)c12	n	27	n	n	44	n
O=C(Cn1nc(Cc2cccnc2)c2ccccc2c1=O)Nc1ccccc1F	n	25.5	n	n	n	n
CN(c1ccccc1)S(=O)(=O)c1cccc(NC(=O)CSc2ncn[nH]2)c1	n	n	n	25	n	n
CCOC(=O)COn1c(=O)c(-c2ccccc2)[n+]([O-])c2ccccc21	n	n	n	n	n	n
CCOC(=O)CC(NS(=O)(=O)c1ccc2[nH]cc(C(=O)O)c(=O)c2c1)c1ccc(OCC)c(OC)c1 (stereo not drawn)	n	n	n	n	n	n
O=C(/C=C/c1ccc([N+](=O)[O-])cc1)/C=C/c1ccco1	n	62.1	n	n	n	x
COc1ccc(N(C)C(=O)CN(C)S(=O)(=O)c2ccc3c(c2)c(=O)n(C)c(=O)n3C)c(OC)c1	n	n	n	n	n	n
CCOc1ccc2nc(SCC(=O)NC(=O)NCc3ccco3)sc2c1	n	25.9	n	n	n	n
O=C(Cn1cccc1C(=O)c1ccccc1)NCCCc1ccccc1	n	n	n	n	n	n
O=C(CSCc1cc(=O)[nH][nH]1)Nc1ccc(F)cc1	n	n	n	n	n	n
Cc1ccc(-c2cc(C(=O)O)n(-c3ccc(S(N)(=O)=O)cc3)n2)cc1	n	n	n	n	n	n
Cn1c(=O)n(CCCOc2ccc(Br)cc2)c2ccccc21	n	32	n	n	n	n
COc1ccc(-c2cc(=O)oc3cc(OC(C)C(=O)NC(Cc4c[nH]c5ccc(O)cc45)C(=O)O)ccc23)cc1 (stereo not drawn)	n	n	n	n	n	n
CC1CCN(c2ccccc2NC(=O)c2cc([N+](=O)[O-])ccc2N2CCOCC2)CC1	n	n	n	27	n	n
SMILES	DAGLB inh	pPAFAH inh	PAFAH1B3 inh	PAFAH1B2 FP inh	PAFAH2 FP inh	ATG4B inhibitor
Cc1ccc(S(=O)(=O)NNC(=O)c2cnn(-c3ccccc3)c2-n2cccc2)cc1	n	n	n	28	n	n
Nc1cc(S(=O)(=O)O)cc([N+](=O)[O-])c1O	n	n	n	n	n	n
CN(C(=S)Nc1cccnc1)c1ccc(O)cc1	n	29.0	n	n	n	n
CN(C(=S)Nc1ccc(Oc2ccccc2)cc1)c1ccc(O)cc1	n	27.2	n	n	n	n
N#Cc1nc(COc2ccc(Cl)cc2)oc1NCc1ccc2c(c1)OCO2	n	n	n	29	n	n
COc1ccc(Br)cc1/C=N/NC(=O)c1ccc2nc[nH]c2c1	n	n	n	n	n	n
